# Screening data from PubChem BioAssay.
# HT1080-NT tox: kills 2HG-producing HT-1080-NT fibrosarcoma cells; AID 686970; Potency, µM (top dose mostly 46.1 µM), for inactives: at the highest dose activity, negative = less viability, hits mostly cytotoxic; 1.6% of 360,000 active; HT-1080-NT fibrosarcoma viability, CellTiter-Glo ATP luminescence, 48 h;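 further: NT is the 2HG producing partner of a matched IDH1 knockdown line; potency means the concentration at half of the fitted maximal effect; 0% = DMSO-treated cells and -100% = media-only wells without cells; nearly all actives have a fitted effect of over 55% in size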
#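 Fibrosarcoma NT cells, 750 per well in 5% FBS RPMI, were exposed to compound for 48 hours. Viability: CellTiter-Glo luminescence.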
# TDP1 cell noCPT: qHTS for Inhibitors of human tyrosyl-DNA phosphodiesterase 1 (TDP1): qHTS in cells in absence of CPT; DT40 Tdp1-/- hTDP1 cells, no CPT, ATP luminescence, 48 h; Potency, µM (series often up to 46.2 µM), without a hit: at the highest dose activity change, negative = growth inhibition, usual class: inhibitors; 15% of 420,000 active; AID 686978, 2013; further: potency means the concentration at half of the fitted maximal effect; nearly all actives have a fitted effect of over 55% in size
#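 Growth kinetics read by CellTiter-Glo luminescence after ≥48 hr at 37 °C. Cells: DT40 Tdp1-/- stably carrying human TDP1, 400 per well, compound exposure in the absence of CPT (DMSO vehicle).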
# uPA surface inh: inhibitors of cell surface uPA generation; cell surface uPA generation assay, qHTS; Potency, µM (titrated, usually from 38.3 µM), for the others: at the highest dose activity change, negative = inhibition, actives largely listed as inhibitors; 0.31% of 330,000 active; active means well fitted inhibition curve with a large enough effect; inconclusive means small, poorly fitted or top-dose-only effect; inactive means no such curve, though single readings can be large or run the other way; tested in mouse RAW 264.7 cells; further: potency means the concentration at half of the fitted maximal effect; nearly all actives have a fitted effect of over 55% in size
# HT1080 IDH1KD tx: HT-1080 IDH1 knockdown cell toxicity (counter line); HT-1080 IDH1 knockdown viability, ATP luminescence, 48 h; Potency, µM (highest dose often 46.1 µM), for the others: at the top dose activity, negative = toxicity, hits mostly cytotoxic; 2% of 360,000 active;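 further: potency means the concentration at half of the fitted maximal effect; 0% = DMSO wells and -100% = cell-free medium wells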
#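 Cytotoxicity counter-line: IDH1KD HT-1080, 48 h, CellTiter-Glo. Curves classed by r2, magnitude and activity.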
# DT40 TDP1 CPT: DT40-hTDP1 cell growth loss with CPT; Potency, µM (titrated, usually from 46.2 µM), without a hit: at the top dose activity change, negative = growth inhibition, most hits filed as inhibitors; AID 686979; 12% of 420,000 active; chicken DT40 Tdp1-/-;hTDP1 cells + 20 nM CPT, ATP luminescence, 48 h; further: potency means the concentration at half of the fitted maximal effect; nearly all actives have a fitted effect of over 55% in size
#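 Chicken DT40 Tdp1-/- cells complemented with human TDP1, 400 cells/well, exposed to compounds plus 20 nM camptothecin for at least 48 h at 37 C; viability read as ATP content by CellTiter-Glo luminescence.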
# IL-1B inflam inh: inhibitors of inflammasome signaling (IL-1 beta secretion) | THP-1 LPS/ATP IL-1B secretion, AlphaLISA, 16 h; hits give low values | activity change, % at 57.5 µM | 4.7% of 360,000 active; in the data active means activity change below about -50%; inconclusive means mostly about -30% to -49%
#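 THP-1 cells pretreated 1 hr with compounds (up to 57.5 uM final), then stimulated with LPS (250 ng/mL final) plus ATP (1.25 mM final); secreted IL-1B measured by AlphaLISA after 16 hr, decreased signal indicating inhibition.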
# * hit, by the source's call; ? = inconclusive; · = not tested or not shown; ! = not confirmed by another sample; [ ] = remark or other dose. An excerpt weighted towards active compounds, which were near 19% of everything screened. Unless noted, the call rests on the fitted dose curve; in most records, active means well fitted curve in the direction sought with a large enough effect; inconclusive means small, poorly fitted or top-dose-only effect, or another doubt; inactive means no such curve, though single readings can be large; an effect the other way counts as inactive or inconclusive. Unless noted, on the % scale 0 is the no-effect control and ±100 the full control effect.
SMILES,HT1080-NT tox,TDP1 cell noCPT,uPA surface inh,HT1080 IDH1KD tx,DT40 TDP1 CPT,IL-1B inflam inh
C=CCN1C(=O)S/C(=C/c2ccc(Sc3nc4ccccc4[nH]3)o2)C1=O,-17.4%,20.6µM*,-7.1%,?,23.1µM*,-28.4
COc1ccc(N(C(=O)c2ccc(C(C)(C)C)cc2)S(=O)(=O)c2ccc(Cl)cc2)cc1,·,20.6µM*,·,·,?,·
CCN(CC)CCN(Cc1cc2cc(C)ccc2[nH]c1=O)C(=O)Nc1ccccc1OC,-26.7%,?,1.3%,-24.7%,?,-22.2
Cc1cc(C)cc(-n2c3ccc(NC(=O)Cc4cccc5ccccc45)cc3c(=O)n2C)c1,?,3.26µM*,·,2.06µM*,5.8µM*,0.0
COCCCNC(=S)N1CCN(c2nc(-c3ccccc3)cs2)CC1,?,11.6µM*,-19.9%,-16.6%,16.4µM*,-4.1
O=C(CCCc1ccccc1)NCCS(=O)(=O)N1CCN(c2ccc(F)cc2)CC1,0.3%,?,10.4%,-2.3%,?,-5.0
CC(=O)Nc1ccc(Nc2nc(C)nc3c2nnn3Cc2ccccc2Cl)cc1,?,16.4µM*,-6.0%,?,-15.8%,-18.5
Cc1ccc(/C=C/C(=O)N2CCN(S(=O)(=O)c3c(C)c(C)cc(C)c3C)CC2)o1,-20.2%,14.6µM*,-9.5%,?,23.1µM*,-28.8
Cc1ccc2c(c1)S(=O)(=O)N(C)C(c1ccccc1)=C2,2.4%,?,3.1%,10.3%,18.4µM*,-15.8
CC1(C(=O)NS(=O)(=O)c2ccccc2)CCN1C(=O)CC1CCCCC1 (configuration not stated),13.5%,-5.9%,·,27.7%,-3.7%,19.5
COC(=O)c1c(C)cc(C)c2c1CC(C)(C)C2=O,-0.9%,-1.5%,4.9%,19.4%,3.8%,12.0
Cc1ccc2oc(-c3ccc(Cl)c(NC(=O)c4cc5ccccc5o4)c3)nc2c1,·,-15.1%,·,·,8.1%,·
COc1ccccc1CNC(=O)COC(=O)c1cnc(C)cn1,7.8%,-21.7%,·,-8.3%,-6.1%,10.7
COc1ccc(CNC(=O)COc2ccc(C(=O)c3ccc(F)cc3)cc2)cc1,?,4.61µM*,-14.2%,5.17µM*,2.59µM*,-8.1
Cc1cccc(OCC(=O)Nc2ccc3c(c2)nc(CCN2CCN(c4ccccn4)CC2)n3C)c1,-20.6%,18.4µM*,?,?,23.1µM*,?
Cc1ccc2[nH]c(=O)c(CN(Cc3ccco3)C(=O)c3ccncc3)cc2c1,?,10.3µM*,-18.0%,?,10.3µM*,17.5
N#CCCN(C(=O)COC(=O)CCN=C1NS(=O)(=O)c2ccccc21)c1ccc(F)cc1,2.6%,-14.8%,-18.2%,-0.2%,-20.8%,9.2
CCCCCCN1CCN(C2CN(Cc3cn(Cc4ccc(Cl)cc4)nn3)S(=O)(=O)C2)CC1 (configuration not stated),?,16.4µM*,·,?,23.1µM*,-0.8
COC(=O)Cc1c[nH]c2cccc(OCC(O)CN(Cc3ccc([N+](=O)[O-])cc3)C(C)(C)C)c12 (configuration not stated),1.0%,18.4µM*,7.5%,-12.8%,?,-7.1
CCN(CC)S(=O)(=O)c1ccc(N/N=C(\C)c2ccncc2)c([N+](=O)[O-])c1,3.8%,?,-2.7%,-0.9%,1.0%,53.5
CCc1cc(/C(Cc2ccccn2)=N\Nc2ccccc2)c(O)cc1O,-29.8%,-105.6%,-0.7%,?,?,-76.1*
CC(=O)n1cc([C@H]2C=C(C(=O)NCc3ccccc3)O[C@@H](OCCCCO)C2)c2ccccc21,1.8%,?,-53.2%,-10.3%,?,5.0
COc1cccc(C(=O)Nc2ccc3c(cc2=O)[C@@H](NC(C)=O)CCc2cc(OC)c(OC)c(OC)c2-3)c1,5.8µM*,2.91µM*,10µM*,4.61µM*,6.51µM*,54.6
CCCNC(=O)c1cc(-c2ccco2)on1,-29.7%,9.2µM*,·,?,9.2µM*,-57.0*
CC1Nc2ncnc(N3CCc4ccccc4C3)c2N(Cc2ccc(Br)cc2)C1=O (configuration not stated),?,23.1µM*,?,?,16.4µM*,?
SMILES,HT1080-NT tox,TDP1 cell noCPT,uPA surface inh,HT1080 IDH1KD tx,DT40 TDP1 CPT,IL-1B inflam inh
COc1ccc(C(=O)Nc2cc3cc(Cl)ccc3oc2=O)cc1OC,·,2.91µM*,·,·,5.8µM*,·
CCOC(=O)Cn1nc(NC(=O)COc2ccc(F)cc2)cc1C,1.4%,-10.3%,-1.4%,2.3%,-9.6%,-11.2
O=C(CC12CC3CC(CC(C3)C1)C2)N/N=C\c1ccc[nH]1,-8.4%,-15.5%,0.7%,-4.3%,6.5%,-17.3
Clc1cc2cccnc2c2ccccc12,7.7%,-2.8%,3.3%,10.7%,-2.1%,14.7
C=C(C)COc1ccc(-c2nc(N)ncc2-c2ccc(Cl)cc2)c(O)c1,?,?,0.7%,-20.2%,23.1µM*,?
O=C(c1ccccc1Cc1ccccc1)N1CCN(S(=O)(=O)c2ccc(F)cc2)CC1,5.9%,-2.8%,1.7%,0.6%,3.6%,7.3
O=C(Nc1ccccc1N1CCCC1)c1cc2ccccc2o1,6.3%,?,-5.8%,0.6%,?,0.0
CC(=O)Nc1ccc(NC(=O)C(C)Sc2nnc(-c3cccs3)o2)cc1 (configuration not stated),16.2%,9.1%,10.6%,9.9%,-3.2%,4.2
O=C(COc1ccc(Cl)cc1)Nc1ncc([N+](=O)[O-])s1,?,23.1µM*,-13.2%,?,25.9µM*,-21.9
CC(C)(C)OC(=O)N(Cc1ccccc1)Cc1ccccc1OCc1cccc(NC(=O)C2CCC2)c1,-0.8%,16.4µM*,?,-11.0%,?,-14.8
CC1c2cc3c(cc2CCN1S(=O)(=O)c1ccccc1)OCCCO3 (configuration not stated),14.0%,-20.1%,-2.4%,-3.4%,?,19.6
CCOC(=O)N1CCN(Cc2nc3cc(NC(=O)c4ccc(OC)cc4)ccc3n2C(C)C)CC1,·,?,·,·,4.11µM*,·
CC(C)COc1ccc(CNC(=S)Nc2ccccc2)cc1Cl,-22.3%,25.9µM*,-6.4%,?,?,?
COc1ccc(-c2nnc(SCC(=O)N(C)C3CCS(=O)(=O)C3)n2CC(C)C)cc1 (configuration not stated),8.3%,-4.3%,·,8.4%,-17.2%,-6.3
COc1ccccc1NC(=O)C(=O)N/N=C/c1ccc([N+](=O)[O-])s1,14.5%,?,?,0.1%,11.6µM*,-11.1
Cc1ccc(-n2nnnc2C(=Cc2ccc(N(C)C)cc2)c2nnnn2-c2ccc(C)cc2)cc1,1.5%,-28.5%,-7.9%,-11.7%,?,-24.0
O=C(NC1CCCc2ccccc21)c1ccccc1 (configuration not stated),1.6%,?,-0.8%,-6.9%,-17.6%,4.8
